Measured values reported in PubChem BioAssay (NCATS).
Inconclusive results are not listed. Entries that show only a call come without a potency. Active and inactive are the calls of the source. The call rests on the fitted dose curve; in most records, active means well fitted inhibition curve with a large enough effect; inconclusive means small, poorly fitted or top-dose-only effect; inactive means flat fitted curve, though single readings scatter.

Columns and labels:
[1] = biological target: Glutathione peroxidase 1 (Homo sapiens) (UniProt P07203); test: Primary qHTS Assay for Inhibitors of Recombinant Selenoprotein Glutathione Peroxidase 1 (GPX1) (AID 1845191); settings: recombinant GPX1, GR-coupled NADPH fluorescence, 15 min; series mostly up to 48.8 µM
In short: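 GPX1 10 nM, GR 100 nM, GSH 1 mM, NADPH 0.5 mM, CHP 0.5 mM (final). 30-min cpd preincubation, RT. Ex340/Em450 read t=0, t=15 min.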

[2] = biological target: Phospholipid hydroperoxide glutathione peroxidase GPX4 (Homo sapiens) (UniProt P36969); test: Primary qHTS Assay for Inhibitors of Recombinant Selenoprotein Glutathione Peroxidase 4 (GPX4) (AID 1845192); settings: recombinant GPX4, GR-coupled NADPH fluorescence, 15 min; series mostly up to 50 µM
In short: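 qHTS, GR-coupled: GPX4 200 nM + cpd 30 min RT → GSH 1 mM, NADPH 0.5 mM, GR 100 nM → CHP 0.5 mM start; fluor 340/450 at t0 and t15 min; no-enzyme wells as control.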
Further: nearly all actives have a fitted effect of over 65% in size.
Potency means the concentration at half of the fitted maximal effect.

Phospholipid hydroperoxide glutathione peroxidase GPX4 (Homo sapiens), sequence (P36969 whole entry, looked up): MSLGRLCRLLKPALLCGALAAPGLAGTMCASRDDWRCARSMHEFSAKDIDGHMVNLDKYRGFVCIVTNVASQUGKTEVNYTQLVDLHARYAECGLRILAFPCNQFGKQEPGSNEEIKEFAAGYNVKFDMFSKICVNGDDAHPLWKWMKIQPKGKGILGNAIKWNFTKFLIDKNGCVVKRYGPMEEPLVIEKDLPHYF
Glutathione peroxidase 1 (Homo sapiens), sequence (P07203 whole entry, looked up): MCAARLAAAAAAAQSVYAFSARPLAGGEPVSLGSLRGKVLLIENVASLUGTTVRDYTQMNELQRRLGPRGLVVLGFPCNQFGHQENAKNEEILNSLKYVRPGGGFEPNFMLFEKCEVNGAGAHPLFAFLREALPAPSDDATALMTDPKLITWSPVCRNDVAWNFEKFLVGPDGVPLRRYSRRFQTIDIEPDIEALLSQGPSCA

| Structure (SMILES) | Potency [1] | Potency [2] |
| --- | --- | --- |
| CCN1CCN(C(=O)N[C@@H](C(=O)N[C@@H]2C(=O)N3[C@@H]2SC(C)(C)[C@H]3C(=O)O)c2ccccc2)C(=O)C1=O | inactive | inactive |
| O=[N+]([O-])c1cncn1CCN1CCOCC1 | inactive | inactive |
| COC(=O)C1=C(C)NC(C)=C(C(=O)OCCc2ccc(N3CCN(C(c4ccccc4)c4ccccc4)CC3)cc2)C1c1cccc([N+](=O)[O-])c1 (stereo not drawn) | inactive | inactive |
| CCCCOCCOC(=O)c1cccnc1 | inactive | inactive |
| CNC[C@H](O)[C@@H](O)[C@H](O)[C@H](O)CO | inactive | inactive |
| O=S(=O)(O)c1ccc2nc(-c3ccccc3)[nH]c2c1 | inactive | inactive |
| N#CSCC(=O)O | inactive | inactive |
| O=C(O)CCC(=O)OC[C@@H](NC(=O)C(Cl)Cl)[C@H](O)c1ccc([N+](=O)[O-])cc1 | inactive | inactive |
| Cc1ccc(C(=O)Oc2ccc(C(O)CNC(C)(C)C)cc2OC(=O)c2ccc(C)cc2)cc1 (stereo not drawn) | inactive | inactive |
| CCCCCCCCCCCCCCCCCCNC(=O)OC1CCN(C(=O)OC[C@H](COC(=O)N(Cc2cccc[n+]2CC)C(=O)c2ccccc2OC)OC)CC1 | inactive | inactive |
| Nc1ccc2cc3ccc(N)cc3nc2c1 | inactive | inactive |
| COc1c(N2C[C@@H]3CCCN[C@@H]3C2)c(F)cc2c(=O)c(C(=O)O)cn(C3CC3)c12 | 14.3 µM (active) | 11.2 µM (active) |
| CCN(CC)C(=O)C1CN2CCc3cc(OC)c(OC)cc3C2CC1OC(C)=O (stereo not drawn) | inactive | inactive |
| CC(C)=CCC/C(C)=C/CC/C(C)=C/C(=O)OCC(=O)[C@@]1(O)CC[C@H]2[C@@H]3CCC4=CC(=O)C=C[C@]4(C)[C@H]3[C@@H](O)C[C@@]21C | inactive | inactive |
| C[C@@H]1C[C@H]2[C@@H]3CCC4=CC(=O)C=C[C@]4(C)[C@@]3(F)[C@@H](O)C[C@]2(C)[C@@]1(O)C(=O)COC(=O)c1ccncc1 | inactive | inactive |
| O=C(CCOCCOCCOCCOCCC(=O)Nc1c(I)cc(I)c(C(=O)O)c1I)Nc1c(I)cc(I)c(C(=O)O)c1I | inactive | inactive |
| CNC(=O)c1cnn(-c2nc(N)c3ncn([C@@H]4O[C@H](CO)[C@@H](O)[C@H]4O)c3n2)c1 | inactive | inactive |
| CC(=O)Nc1c(I)c(NC(C)=O)c(I)c(C(=O)O)c1I | inactive | inactive |
| C[C@@H]1CCC[C@H](C)N1CCCC(O)(c1ccccc1)c1ccccn1 (stereo partly drawn) | inactive | inactive |
| C[C@]12CCC(=O)C=C1CC[C@@H]1[C@@H]2[C@@H](O)C[C@@]2(C)[C@H]1CC[C@]2(O)C(=O)COC(=O)CCC(=O)O | inactive | inactive |
| CCOC(=O)NNc1ccc(N(CC)CC(C)O)nn1 (stereo not drawn) | inactive | inactive |
| CCC[C@H](N[C@@H](C)C(=O)N1[C@H](C(=O)O)C[C@@H]2CCCC[C@@H]21)C(=O)OCC | inactive | inactive |

| Structure (SMILES) | Potency [1] | Potency [2] |
| --- | --- | --- |
| CN1CCCN=C1/C=C/c1cccs1 | inactive | inactive |
| N#Cc1cc(NC(=O)C(=O)O)c(Cl)c(NC(=O)C(=O)O)c1 | inactive | inactive |
| C[N+](C)(CCOc1ccccc1)Cc1cccs1 | inactive | inactive |
| CC(C)=CCC/C(C)=C/CC/C(C)=C/CCC(=O)OC/C=C(\C)CCC=C(C)C | inactive | inactive |
| NC(=O)NC1N=C([O][Al])NC1=O (stereo not drawn) | inactive | inactive |
| CC1(C)S[C@@H]2[C@H](NC(=O)C(c3ccccc3)S(=O)(=O)O)C(=O)N2[C@H]1C(=O)O (stereo partly drawn) | inactive | inactive |
| Cc1ccc(/C=N/n2c(-c3ccccc3)csc2=S)cc1 | inactive | inactive |
| C/C(=C1\CCOC(=O)S1)N(C=O)Cc1cnc(C)nc1N | inactive | inactive |
| CCN(CC)CC(=O)Nc1c(C)cccc1C(=O)OC | inactive | inactive |
| N=C(N)c1ccc(OCCCOc2ccc(C(=N)N)cc2)cc1 | inactive | inactive |
| CC(=O)OCC(=O)[C@@]1(O)[C@H](OC(C)=O)C[C@H]2[C@@H]3CCC4=CC(=O)C=C[C@]4(C)[C@@]3(F)[C@@H](O)C[C@@]21C | inactive | inactive |
| CCN(CC)CC(=O)OCC(=O)[C@@]1(O)CC[C@H]2[C@@H]3CCC4=CC(=O)CC[C@]4(C)[C@H]3[C@@H](O)C[C@@]21C | inactive | inactive |
| CN(C(=O)C(Cl)Cl)c1ccc(OC(=O)c2ccco2)cc1 | inactive | inactive |
| CN1CC(=O)N2[C@H](c3ccc4c(c3)OCO4)c3[nH]c4ccccc4c3C[C@@H]2C1=O | inactive | inactive |
| CCOC(=O)Oc1ccc(CCNC(=O)[C@H](CCSC)NC(C)=O)cc1OC(=O)OCC | inactive | inactive |
| Cc1ncc(CO)c(CO)c1O | inactive | inactive |
| CC(C)(C)NCC(O)COc1ccccc1OCC1CCCO1 (stereo not drawn) | inactive | inactive |
| CCC(=O)Oc1ccc2c(c1)CC[C@@H]1[C@@H]2CC[C@@]2(C)[C@H]1C[C@@H](OC(=O)CC)[C@@H]2OC(=O)CC | inactive | inactive |
| N#C/C(=C1/SC[C@@H](c2ccc(Cl)cc2Cl)S1)n1ccnc1 | inactive | inactive |
| Cc1cccc(C)c1NC(=O)c1cc(S(N)(=O)=O)c(Cl)cc1O | inactive | inactive |
| CN1C(CSCC(F)(F)F)Nc2cc(Cl)c(S(N)(=O)=O)cc2S1(=O)=O (stereo not drawn) | inactive | inactive |
| Cc1c(C)c2c(c(C)c1OC(=O)CCC(=O)OCCO)CC[C@@](C)(CCC[C@H](C)CCC[C@H](C)CCCC(C)C)O2 | inactive | inactive |
